PubChem BioAssay (Tox21)
Inconclusive results are not listed. Active and inactive are the calls of the source. Unless noted, the call rests on the fitted dose curve; in most records, active means well fitted curve in the direction sought with a large enough effect in the repeat runs; inconclusive means weak or mixed curves; inactive means no such curve, though single readings can be large; an effect the other way counts as inactive or inconclusive.

Columns and labels:
[1] = qHTS assay for small molecule agonists of the p53 signaling pathway (AID 651631; calls by dose curve; further: nearly all actives have a fitted effect of over 15% in size)
Method in brief: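 HCT-116 cells carrying a stable p53 response element–beta-lactamase reporter were plated, rested 5 h at 37 °C, then exposed to compound in DMSO for 16 h at 37 °C; reporter activity was read as FRET substrate fluorescence after 2 h at room temperature.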

[2] = qHTS assay for small molecules that induce genotoxicity in human embryonic kidney cells expressing luciferase-tagged ATAD5 (AID 651632); further: nearly all actives have a fitted effect of over 15% in size
Method in brief: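 ATAD5-luc HEK293T, 2,000 cells/well; cpd or DMSO pin-transferred; 16 hr, 37C/5% CO2; Amplite 30 min RT; luminescence.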

[3] = qHTS assay for small molecule agonists of the p53 signaling pathway - cell viability (AID 651633; calls by dose curve; further: series mostly up to about 83 µM; nearly all actives have a fitted effect of over 30% in size)
Method in brief: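 p53RE-bla cells were treated with compound for 16 hours at 37 C. Cytotoxicity was then measured as CellTiter-Glo luminescence after 30 min at room temperature.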

[4] = qHTS assay for small molecules that induce genotoxicity in human embryonic kidney cells expressing luciferase-tagged ATAD5 - cell viability (AID 651634; calls by dose curve; further: nearly all actives have a fitted effect of over 25% in size)
Method in brief: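 Fluorescence from CellTiter-Fluor, reporting protease activity within live cells, served as the viability read-out. HEK293T cells carrying luciferase-tagged ATAD5 had been treated with compound for 15.5 hr at 37C.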

[5] = qHTS assay for small molecule disruptors of the mitochondrial membrane potential - cell viability (AID 720634; calls by dose curve;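 further: human HepG2 liver cancer cells; series mostly up to about 83 µM; nearly all actives have a fitted effect of over 20% in size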)
Method in brief: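 Cells: HepG2, 2,000/well, attached overnight. Compound 1 hr, 37 C/5% CO2. +m-MPI dye, +CellTiter-Glo 30 min RT. Readout: luminescence (ATP).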

[6] = qHTS assay for small molecule disruptors of the mitochondrial membrane potential (AID 720635)
Method in brief: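 HepG2 cells exposed to compound 1 hr at 37C, then Mito-MPS dye 30 min. Ratio read of aggregate (540/590 nm) versus monomer (490/535 nm) fluorescence.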

[7] = qHTS assay to test for compound auto fluorescence at 590 nm (red) in HepG2 cells (AID 720674)
Method in brief: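 HepG2 cells, 2,000 per well in MEM with 10% FBS, attached overnight at 37 C, then got 23 nL compound or DMSO. After 1 hr at 37 C, 5% CO2, red fluorescence was read at 540/590 nm against Rose Bengal sodium as reference.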

[8] = qHTS assay to test for compound auto fluorescence at 535 nm (green) in HepG2 cells (AID 720675)
[9] = qHTS assay to test for compound auto fluorescence at 460 nm (blue) in HEK293 cells (AID 720678)
Method in brief: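 Blue-channel (Ex/Em 405/460 nm) intensity measured in HEK293 cultures after overnight compound exposure at 37C; signal expressed relative to triamterene. Cells plated 2,000 per well in 10% dialyzed FBS medium and allowed 4-5 hr to attach.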

[10] = qHTS assay to test for compound auto fluorescence at 590 nm (red) in HEK293 cells (AID 720679)
Method in brief: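 Red-channel autofluorescence (Ex/Em 540/590 nm; Rose Bengal sodium reference) was measured after overnight 37C, 5% CO2 exposure of attached HEK293 cells, 2,000 per well in medium with 10% dialyzed FBS.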
On the % scale 0 is the no-effect control and ±100 the full control effect.

CC(=O)c1sc(C)nc1C
inactive: outcome [1] | Potency [2] | outcome [3] | Potency [4] | outcome [5] | Potency [6] | outcome [7] | outcome [8] | outcome [9] | outcome [10]

CCCCCCCCCCCCCC
inactive: outcome [1] | Potency [2] | outcome [3] | Potency [4] | outcome [5] | Potency [6] | outcome [7] | outcome [8] | outcome [9] | outcome [10]

Cc1ccc(C=O)cc1C
inactive: outcome [1] | Potency [2] | outcome [3] | Potency [4] | outcome [5] | Potency [6] | outcome [7] | outcome [8] | outcome [9] | outcome [10]

CC(C)NCC(O)COc1ccc(COCCOC(C)C)cc1 (stereo not given)
inactive: outcome [1] | Potency [2] | outcome [3] | Potency [4] | outcome [5] | Potency [6] | outcome [7] | outcome [8] | outcome [9] | outcome [10]

CCCCOC(=O)c1ccccc1
inactive: outcome [1] | Potency [2] | outcome [3] | Potency [4] | outcome [5] | Potency [6] | outcome [7] | outcome [8] | outcome [9] | outcome [10]

Cc1ccccc1OCC(O)CO (stereo not given)
inactive: outcome [1] | Potency [2] | outcome [3] | Potency [4] | outcome [5] | Potency [6] | outcome [7] | outcome [8] | outcome [9] | outcome [10]

Cc1cc(C(C)(C)C)c(O)c(C)c1CC1=NCCN1
inactive: outcome [1] | Potency [2] | outcome [3] | Potency [4] | outcome [5] | Potency [6] | outcome [7] | outcome [8] | outcome [9] | outcome [10]

COc1cc(NS(=O)(=O)c2ccc(N)cc2)nc(OC)n1
inactive: outcome [1] | Potency [2] | outcome [3] | Potency [4] | outcome [5] | Potency [6] | fluorescence, relative to Rose Bengal [7] -0.297% [at 18.6 µM] | fluorescence, % of fluorescein control [8] -0.149% [at 18.6 µM] | fluorescence, % of triamterene [9] 0.216% [at 18.6 µM] | fluorescence, % of fluorescent control [10] -0.0598% [at 18.6 µM]

Cc1nc2n(c(=O)c1CCN1CCC(c3noc4cc(F)ccc34)CC1)CCC[C@H]2O
inactive: outcome [1] | Potency [2] | outcome [3] | Potency [4] | outcome [5] | Potency [6] | outcome [7] | outcome [8] | outcome [9] | outcome [10]

CCOc1cc(NC(C)=O)ccc1C(=O)OC
inactive: outcome [1] | Potency [2] | outcome [3] | Potency [4] | outcome [5] | Potency [6] | outcome [7] | outcome [8] | outcome [9] | outcome [10]

Cc1ccsc1/C=C/C1=NCCCN1C
inactive: outcome [1] | Potency [2] | outcome [3] | Potency [4] | outcome [5] | Potency [6] | fluorescence, relative to Rose Bengal [7] 0.162% [at 18.6 µM] | fluorescence, % of fluorescein control [8] 0.0988% [at 18.6 µM] | fluorescence, % of triamterene [9] -0.421% [at 18.6 µM] | fluorescence, % of fluorescent control [10] -1.08% [at 18.6 µM]

CC(C)C[C@H](NC(=O)CNC(=O)[C@H](Cc1ccc(O)cc1)NC(=O)[C@H](CO)NC(=O)[C@H](Cc1c[nH]c2ccccc12)NC(=O)[C@H](Cc1cnc[nH]1)NC(=O)[C@@H]1CCC(=O)N1)C(=O)N[C@@H](CCCN=C(N)N)C(=O)N1CCC[C@H]1C(=O)NCC(N)=O (stereo in doubt)
inactive: outcome [1] | Potency [2] | outcome [3] | Potency [4] | outcome [5] | Potency [6] | outcome [7] | outcome [8] | outcome [9] | outcome [10]

COC(=O)[C@@H]1[C@H]2C[C@H]3c4[nH]c5ccccc5c4CCN3C[C@@H]2CC[C@@H]1O
inactive: outcome [1] | Potency [2] | outcome [3] | Potency [4] | outcome [5] | Potency [6] | outcome [7] | outcome [8] | outcome [9] | outcome [10]

CC(COC(C)(C)C)OCCCO (stereo not given)
inactive: outcome [1] | Potency [2] | outcome [3] | Potency [4] | outcome [5] | Potency [6] | outcome [7] | outcome [8] | outcome [9] | outcome [10]

CN1CCN(CC(=O)N2c3ccccc3C(=O)Nc3cccnc32)CC1
inactive: outcome [1] | Potency [2] | outcome [3] | Potency [4] | outcome [5] | Potency [6] | outcome [7] | outcome [8] | outcome [9] | outcome [10]

N#Cc1ccc(C(=O)O)cc1
inactive: outcome [1] | Potency [2] | outcome [3] | Potency [4] | outcome [5] | Potency [6] | outcome [7] | outcome [8] | outcome [9] | outcome [10]

CC(C(=O)O)c1ccc2c(c1)CC(=O)c1ccccc1S2 (stereo not given)
inactive: outcome [1] | Potency [2] | outcome [3] | Potency [4] | outcome [5] | Potency [6] | outcome [7] | outcome [8] | outcome [9] | outcome [10]

O=C(CCNNC(=O)c1ccncc1)NCc1ccccc1
inactive: outcome [1] | Potency [2] | outcome [3] | Potency [4] | outcome [5] | Potency [6] | outcome [7] | outcome [8] | outcome [9] | outcome [10]

O=C(CS(=O)Cc1ccco1)NC/C=C\COc1cc(CN2CCCCC2)ccn1 (stereo not given)
inactive: outcome [1] | Potency [2] | outcome [3] | Potency [4] | outcome [5] | Potency [6] | outcome [7] | outcome [8] | outcome [9] | outcome [10]

CC1(CO)CN(c2ccccc2)NC1=O (stereo not given)
inactive: outcome [1] | Potency [2] | outcome [3] | Potency [4] | outcome [5] | Potency [6] | outcome [7] | outcome [8] | outcome [9] | outcome [10]

NCCS
inactive: outcome [1] | Potency [2] | outcome [3] | Potency [4] | outcome [5] | Potency [6] | outcome [7] | outcome [8] | outcome [9] | outcome [10]

Nc1ccc(S(=O)(=O)Nc2ccc(Cl)nn2)cc1
inactive: outcome [1] | Potency [2] | outcome [3] | Potency [4] | outcome [5] | Potency [6] | outcome [7] | outcome [8] | outcome [9] | outcome [10]

CC(C)CCCC(C)(C)O
inactive: outcome [1] | Potency [2] | outcome [3] | Potency [4] | outcome [5] | Potency [6] | outcome [7] | outcome [8] | outcome [9] | outcome [10]
